# A selection: hits, their analogues and other compounds. The true share with any hit is near 32%.
# PostGolgi ctrl: growth inhibition of yeast control strain, primary screen, counter-screen for post-Golgi transport modulator project; efflux-deficient yeast background strain, growth absorbance A615, 16 h; inhibition, % at 10 µM; 5% of 98,000 active; AID 738, 2007
# CYP2C19 inhib: blockers of cytochrome P450 2C19 activity – biochemical, luminescence, ADME assay, primary screen | CYP2C19 Supersomes, luciferin-H EGE luminescence, 30 min | 21% of 96,000 active | inhibition, % at 5 µM;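 active means CYP2C19 inhibition above a set limit at 5 µM in the primary screen, cut at about 50% in these data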;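 further: plate controls were negative control wells for no effect and 2.5 mM tranylcypromine positive control for full effect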
# Target sequence (P33261 whole entry, looked up): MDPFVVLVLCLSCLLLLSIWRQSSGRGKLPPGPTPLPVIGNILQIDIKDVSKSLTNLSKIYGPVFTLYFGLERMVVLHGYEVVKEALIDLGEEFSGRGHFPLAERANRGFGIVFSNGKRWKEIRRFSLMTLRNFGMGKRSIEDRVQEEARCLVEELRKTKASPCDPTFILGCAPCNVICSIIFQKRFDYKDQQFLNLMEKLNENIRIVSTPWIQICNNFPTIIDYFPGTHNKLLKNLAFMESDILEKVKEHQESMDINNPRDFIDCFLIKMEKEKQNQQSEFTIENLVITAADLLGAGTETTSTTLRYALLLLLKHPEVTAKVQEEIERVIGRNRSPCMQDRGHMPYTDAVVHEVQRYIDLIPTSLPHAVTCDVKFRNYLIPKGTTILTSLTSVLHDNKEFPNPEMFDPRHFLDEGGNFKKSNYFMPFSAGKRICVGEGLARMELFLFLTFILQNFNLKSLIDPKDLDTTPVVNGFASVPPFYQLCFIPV
# CYP2C19 activ: human CYP2C19 activators, primary screen, biochemical, luminescence; recombinant CYP2C19, luciferin-H EGE luminescence; active compounds read high; 0 = fully inhibited enzyme, 1 = untreated enzyme; activation factor at 5 µM; 96,000 tested, under 10 active; AID 1025, 2008;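 active means activation factor of at least 2 at 5 µM in the primary screen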;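 further: 0 = wells with 2.5 mM tranylcypromine and 1 = vehicle-only wells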
# PostGolgi yeast: phenotypic screen on post-Golgi transport, primary screen; post-Golgi transport phenotypic cell assay; 0.9% of 98,000 active; inhibition, % at 10 µM; AID 739, 2007;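 further: yeast cells grown in 1536-well plates; yeast grown about 18 h at 30C before absorbance read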
# CYP2C9 act: human CYP2C9 activators, primary screen, biochemical, luminescence | Cytochrome P450 2C9 (Homo sapiens), P11712 | recombinant CYP2C9, luciferin-H conversion; active compounds read high; factor 1 = untreated enzyme, 0 = blocked | 1.4% of 96,000 active | activation factor at 5 µM;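 active means activation factor of 2 or more for CYP2C9 at a 5 µM dose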;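 further: 0 = sulfaphenazole-blocked wells and 1 = vehicle-only wells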
# CYP2C9 inh: blockers of cytochrome P450 2C9 activity – biochemical, luminescence, ADME assay, primary screen; P11712; CYP2C9 Supersomes, luciferin-H conversion; inhibition, % at 5 µM; 20% of 96,000 active;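 active means blocking of liver enzyme CYP2C9 beyond about 50% at 5 µM, limit read from the data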
# Numbers without * were called inactive; nt = no result shown. Unless noted, no stated cut-off is given here; in the data, active means inhibition above about 30%; inactive means the rest.
SMILES,PostGolgi ctrl,CYP2C19 inhib,CYP2C19 activ,PostGolgi yeast,CYP2C9 act,CYP2C9 inh
COC(=O)C1CCN(C(=O)C2CCCCC2)CC1,10,66*,0.3,4,0.8,22
CC(C)(C)NC(=O)CSc1nncn1NCc1ccccc1,-13,12,0.9,11,0.9,11
COC(=O)C1=C(C)Nc2nnnn2C1c1cccs1 (stereo unspecified),5,12,0.9,29,0.7,34
CCOC(=O)CC(=O)Nc1ccc(C(=O)OCC)cc1,5,27,0.7,2,0.8,25
Cc1ccc(C(=O)Oc2ccc(Cl)c3cccnc23)cc1[N+](=O)[O-],1,3,1,-4,1,0
O=C(O)c1cc2cccc(S(=O)(=O)N3CCOCC3)c2cc1O,-3,0,1,5,1,2
CCOC(=O)c1nnn(-c2nc(N3CCCC3)nc(N3CCCC3)n2)c1-c1ccccc1,12,51*,0.5,11,0.8,23
O=C(CCc1nc2ccccc2[nH]c1=O)OCC(=O)N1CCc2ccccc21,6,24,0.8,-4,0.7,28
Cc1ccc2[nH]c(=O)c(CN(CCN3CCOCC3)C(=O)Nc3ccc(F)cc3)cc2c1,2,45,0.5,8,0.5,47
COc1ccc(-c2nc3n(c(=O)c2C#N)CCCS3)cc1,2,20,0.8,3,1,4
O=C1C2ON(c3ccccc3)C(c3ccccn3)C2C(=O)N1c1ccc(Br)cc1 (stereo unspecified),6,39,0.6,-5,0.3,74*
CCC1(CC)C(=O)N(C)C(=O)NC1=Nc1ccc(OC)cc1,-2,-2,1,-1,1,2
CCOC(=O)C(NS(=O)(=O)c1ccccc1)(C(F)(F)F)P(=O)(OCC(C)C)OCC(C)C (stereo unspecified),6,10,0.9,-4,0.8,16
CC(C)COC(=O)C(C#N)c1nc2ccccc2nc1N1CCN(Cc2ccccc2)CC1 (stereo unspecified),19,7,0.9,1,0.8,23
CCc1ccc(NC(=O)CSc2nnc(COc3ccc4c(c3)CCCC4)o2)cc1,-6,25,0.8,-10,0.6,40
CS(=O)(=O)N1CCN(C(=O)c2c(F)cccc2F)CC1,-5,14,0.9,-1,1.1,-12
COc1ccc(S(=O)(=O)N(CC(=O)NCc2ccco2)c2ccccc2)cc1OC,8,91*,0.1,-12,0.9,9
CC/C(=C\C(=O)c1cccnc1)Nc1ccc(C)c(C)c1,10,71*,0.3,-3,0.4,58*
COc1ccc(OC(=O)c2ccncc2)cc1,5,77*,0.2,-2,0.4,57*
N#Cc1cccc2cnccc12,-1,-3,1,3,1.2,-23
COc1ccc(-c2nc3ccccc3s2)cc1O,18,41,0.6,-1,0.3,72*
O=S(=O)(c1cccs1)N1CCC(Cc2ccccc2)CC1,35*,6,0.9,-5,0.8,20
Cc1cc(-c2nnc3n2CCCCC3)c(C)n1-c1ccccc1,8,34,0.7,3,0.5,51*
COc1ccc(CNC(=O)C(C)N(Cc2ccco2)C(=O)c2snc(C(N)=O)c2N)cc1 (stereo unspecified),10,85*,0.2,4,0.4,64*
COC(=O)C1=C(N)Oc2cc(C)n(CCc3ccccc3)c(=O)c2C1c1cccnc1 (stereo unspecified),3,92*,0.1,17,0.1,85*
SMILES,PostGolgi ctrl,CYP2C19 inhib,CYP2C19 activ,PostGolgi yeast,CYP2C9 act,CYP2C9 inh
CCOc1ccccc1N(CC(=O)Nc1cc(OC)ccc1OC)S(C)(=O)=O,-1,96*,0,3,0.2,84*
CCOc1ccc(S(=O)(=O)N(CC(=O)N2CCc3ccccc32)Cc2ccco2)cc1,21,92*,0.1,-5,0.5,52*
COc1cccc(NC(=O)N2CCN(c3cccc(C)c3)C(C)C2)c1 (stereo unspecified),6,59*,0.4,18,1.2,-16
CCCCC(c1nnnn1CCOC)N1CCN(C(=O)c2ccco2)CC1 (stereo unspecified),-3,80*,0.2,-7,0.4,55*
CCOC(=O)C1=C(C)N(C)C(=O)NC1c1ccccc1OC (stereo unspecified),2,28,0.7,-2,0.9,14
FC(F)(F)c1cc(-c2ccco2)nc(-n2nnc3ccccc32)n1,-1,-12,1.1,7,0.9,8
Cc1ccc(N2CC(C(=O)Nc3ccccn3)CC2=O)cc1 (stereo unspecified),-3,25,0.8,0,0.8,24
COc1ccc(NC2=NCC(=O)N2c2ccccc2F)cc1,19,6,0.9,3,1.2,-17
CCCCNC(=O)Cc1coc2ccc3ccccc3c12,5,64*,0.4,-4,3.1*,-208
Cc1nc(-c2cccc(S(=O)(=O)N3CC(C)OC(C)C3)c2)cs1 (stereo unspecified),3,77*,0.2,-3,0.8,20
COc1ccc(S(=O)(=O)Nc2ccc3c(c2)OCO3)cc1,8,93*,0.1,-2,0.4,56*
Cc1ccc(CNS(=O)(=O)N(C)C)cc1,2,62*,0.4,8,0.9,12
O=C(c1ccco1)n1c(=S)nc2ccccn21,27,72*,0.3,-12,0.7,28
COC(=O)CC1NCCNC1=O (stereo unspecified),-2,-3,1,-1,1.2,-19
COc1cc(CC(=O)OCC(=O)Nc2ccc(S(=O)(=O)N3CCCC3)cc2)cc(OC)c1OC,26,14,0.9,-5,0.4,61*
Cc1onc(-c2c(Cl)cccc2Cl)c1C(=O)NCC1CCCO1 (stereo unspecified),-4,25,0.8,0,0.8,18
CCN1CCN(c2nc3ccccc3nc2C(C#N)C(=O)OC2CCCCC2)CC1 (stereo unspecified),-2,6,0.9,2,0.8,20
c1ccc(-c2nnc(-c3c[nH]c4ccccc34)nc2-c2ccccc2)cc1,15,10,0.9,3,0,99*
COc1ccc(C(NC(=O)C(C)(C)C)NC(=O)C(C)(C)C)cc1,13,nt,nt,2,nt,nt
CCN(CC)S(=O)(=O)c1ccc(C2CNC(=O)C2)cc1 (stereo unspecified),0,-19,1.2,-2,0.9,10
